# Laboratory results as given in PubChem BioAssay AID1220 (Sanford-Burnham Center for Chemical Genomics, 2008).
# About 1,300 (0.68%) of roughly 190,000 compounds were called active. What follows is part of a selection rich in actives, with near analogues and random picks from the rest. A number with no mark means an inactive call. No stated cut-off is given here; in the data, active means inhibition above about 50%; inactive means the rest.
# Target: Mannose-6-phosphate isomerase (Homo sapiens) (UniProt P34949)
# Sequence (P34949 whole entry, looked up): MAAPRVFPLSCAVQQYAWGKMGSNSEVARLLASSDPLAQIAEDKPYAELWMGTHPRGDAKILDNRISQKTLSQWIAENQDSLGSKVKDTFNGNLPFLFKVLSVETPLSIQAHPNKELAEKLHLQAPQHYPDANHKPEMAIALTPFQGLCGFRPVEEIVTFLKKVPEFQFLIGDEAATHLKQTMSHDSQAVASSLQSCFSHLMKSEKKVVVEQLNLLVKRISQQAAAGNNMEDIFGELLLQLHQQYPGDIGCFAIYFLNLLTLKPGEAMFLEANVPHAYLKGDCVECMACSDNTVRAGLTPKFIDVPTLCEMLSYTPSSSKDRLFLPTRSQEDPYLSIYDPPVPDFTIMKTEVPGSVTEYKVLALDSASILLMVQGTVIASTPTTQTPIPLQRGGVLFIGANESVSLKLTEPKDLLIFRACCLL
# Assay: human PMI inhibitors, high substrate, primary screen, biochemical, fluorescence intensity, high mannose 6-phosphate (AID 1220)
# Settings: recombinant PMI enzyme, coupled fluorescence intensity; at 20 µM; hits give high values
row,Structure (SMILES),inhibition
1,COc1cc(/C=N/NC(=O)CC2(C)OCCCO2)ccc1OCc1ccccc1,2.4%
2,COc1ccc(N2CCN(C(=O)c3ccc(SC)cc3OC)CC2)cc1,21.7%
3,O=[N+]([O-])c1ccc(Oc2cccc(F)c2)c2ccncc12,-0.7%
4,COc1cc(OC)cc(-c2nc(-c3cccs3)no2)c1,10.1%
5,CCOC(=O)c1ccc(N/C=C2/CCCC(C)C2=O)cc1 (centres undefined),8.1%
6,COc1ccc(C(=O)CSc2nnc(CNC(=O)c3ccc(OC)cc3)n2C)cc1,-5.4%
7,COc1cccc(C(=O)Oc2c(CN3CCOCC3)cc(Cl)c3cccnc23)c1,24%
8,O=C(CCN1CCCCC1)c1ccc2c(c1)OCCO2,43%
9,CC(C)=CCCC1=CCC(/C=N/NC(N)=O)C(C)C1 (centres undefined),-36.5%
10,O=C(O)CCCC(=O)Nc1ccccc1C(=O)N1CCOCC1,-1.4%
11,COc1cc(CN2CCN(C(=O)CC(C)C)CC2)cc(OC)c1O,55.5% (active)
12,CN=C1SC(CC(=O)Nc2cc(Cl)ccc2Cl)C(=O)N1C (centres undefined),-9.7%
13,CCCC(=O)OCCNc1cc(Sc2nc3ccccc3[nH]2)c2nonc2c1[N+](=O)[O-],33%
14,COc1ccc(CC(=O)Nc2ccc(OC)c(NC(=O)c3ccco3)c2)cc1,11.2%
15,Cc1ccc(S(=O)(=O)NCc2nc3ccccc3[nH]2)cc1,5%
16,COc1ccc(CCN2C(=O)CC(NCc3ccc4c(c3)OCO4)C2=O)cc1OC (centres undefined),51% (active)
17,O=C(NC1CCCCC1)C(c1ccccc1)N(C(=O)c1cccs1)c1ccc2c(c1)OCO2 (centres undefined),-2.5%
18,COc1cc(C2C(C#N)=C(C)NC(C)=C2C#N)cc(OC)c1OC,2%
19,Cc1cc(C)c(C(=O)/C=C/C=C/c2ccccc2)c(=O)[nH]1,22.8%
20,Cc1ccc(/C=C/C2=NN(C)C(=O)CC2)cc1,-3.3%

row,Structure (SMILES),inhibition
1,Oc1ccc(Cl)cc1C=Nc1ccc(Br)cc1,8.3%
2,CCC(=O)Nc1cccc2cccnc12,1.3%
3,CCN(CC)c1ccc(/C=N/N2CCOCC2)c(O)c1,53.7% (active)
4,O=C(N=Nc1ccc(NOC(=O)c2ccccc2Br)cc1)c1ccccc1O,65.2% (active)
5,Cc1cc(NC(=O)c2cc(-c3ccco3)on2)n(-c2ccccc2)n1,26.3%
6,COC(=O)C(C)Sc1nc(N)c(NC(=O)c2ccco2)c(=O)[nH]1 (centres undefined),1.6%
7,N#CC(C#N)=C1C=C2C=C(N3CCOCC3)CCC2CC1 (centres undefined),55.3% (active)
8,O=C(O)CNC(=O)CC1S/C(=N/N=C2/NC(=O)CS2)NC1=O (centres undefined),29.5%
9,Cc1ccc(C(=O)CC2(O)C(=O)N(C)c3ccccc32)s1 (centres undefined),9.4%
10,COc1ccc(CN2C(=O)Cc3c2nc(N)c2c(N)nc(N4CCCCC4)c(C#N)c32)cc1,37.8%
11,Cc1ccc(-c2csc(NC(=O)CSc3ncn(-c4ccccc4)n3)n2)cc1,0%
12,Cc1ccc(CC(=O)Nc2cccnc2)cc1,10.1%
13,COCCNC(=O)C1CCCN(c2nn3c(=O)cc(C)nc3s2)C1 (centres undefined),7.2%
14,Oc1ccc2ccccc2c1CN1CCN(c2ccccc2)CC1,-35.5%
15,COc1ccc(C2C(C#N)=C(N)N(c3ncn[nH]3)C3=C2C(=O)CCC3)cc1 (centres undefined),43.2%
16,CCOC(=O)C(NC(=O)Nc1cccc(C)n1)(OCC(F)(F)F)C(F)(F)F (centres undefined),59.1% (active)
17,CCn1c(-c2ccccc2Cl)nn(CC(=O)Nc2cc(Cl)ccc2Cl)c1=S,4.7%
18,COc1ccc(S(=O)(=O)NCCCCNS(=O)(=O)c2ccc(OC)cc2)cc1,1.1%
19,Cc1cc(S(=O)(=O)Nc2ccc(N(C)C)cc2)c(C)s1,10.9%
20,CCN(CC)c1ccc(N2C(=O)c3ccccc3C2=O)cc1,4.2%

row,Structure (SMILES),inhibition
1,O=C(NC1CCCCC1)C1CCN(S(=O)(=O)c2cccs2)CC1,5.6%
2,C[C@]12CC[C@@H]3c4cc(O)c(O)cc4CC[C@H]3[C@@H]1CC[C@@H]2O,27.9%
3,CCCS(=O)(=O)c1c(S(=O)(=O)CCC)c2ccc(C(N)=O)cn2c1C(=O)c1ccc(OC)cc1,14%
4,CCCC(=O)N1c2ccccc2C(=C2SC(C(=O)OC)=C(C(=O)OC)S2)C(=S)C1(C)C,32.9%
5,O=C(NC1CCCc2ccccc21)c1ccc(CNc2c(N3CCOCC3)c(=O)c2=O)cc1 (centres undefined),-6.9%
6,COc1cc(CNc2ccc(N3CCCC3)cc2)ccc1OCc1ccccc1F,55.7% (active)
7,O=C(c1ccco1)c1coc2c1cc(O)c1ccccc12,51.1% (active)
8,CC(=O)Nc1cc(OC(C)=O)c2nonc2c1OC(C)=O,78.3% (active)
9,CCn1c(C)c(C(C)=O)c(N2CCN(c3ccc(OC)cc3)CC2)nc1=S,50.3% (active)
10,CCOc1cc(Cl)c(NC(C)=O)cc1OCC,-3.5%
11,O=C(O)CN(c1ccc2c(c1)OCCO2)S(=O)(=O)c1ccccc1,-2.6%
12,O=c1c(-c2ccccc2)nc(-c2ccccc2)cn1O,3.4%
13,Nc1ccc2nc(N3CCOCC3)sc2c1,59.7% (active)
14,COc1ccc(OC)c(-c2nc3cc4ccccc4cc3nc2-c2ccccc2)c1,10.1%
15,Cc1nnc(NC(=O)Oc2ccccc2)s1,4.4%
16,Cc1ccc(N/C=C2\CCCCC2=O)c(C)c1,-0.6%
17,O=C(CCCC(=O)N1CCc2ccccc21)N1CCc2ccccc21,-6.6%
18,CCOc1cc(N2CCOCC2)c(OCC)cc1NC(=O)c1ccc(C)cc1,27.3%
19,O=C(COC(=O)c1cccnc1)Nc1ccc2c(c1)OCO2,17.6%
